About 83,000 compounds went through this panel and 20% of them were active in at least one assay; those are over-represented in the sample as a whole.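 Negative percent growth values reflect cell death: -40 means 40% of the cells present at the start died, and -100 means all died.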 A number with no mark means an inactive call. Activity calls are given as the source filed them. The calls were made as follows: active = growth percent below 10; inactive = the rest.
system: OVCAR-3 ovarian; assay: NCI-60 one-dose screen, 48 h (100 = growth as untreated, 0 = no growth, -100 = all killed); details: 10 µM unless noted

Structure (SMILES)	growth
C=C1c2c(C)nn(-c3ccc(C#CCOC4OC(CO)C(O)C(O)C4O)cc3)c2N(C)C23C[C@H]1C1(C)c4c(C)nn(-c5ccc(C#CCOC6OC(CO)C(O)C(O)C6O)cc5)c4N(C)C(C)(C[C@H]12)C3 (some centres undefined)	3.73% (active)
[O-]/[N+](=C\C=C\c1ccccc1)c1ccccc1	99.9%
CN1CCN(Cc2ccc(NC(=O)c3[nH]ncc3Nc3ccnc4ccnn34)cc2)CC1	53.7%
CCCOc1ccc2c(c1)CC[C@@H]1[C@@H]2CC[C@@]2(C)[C@H]1CC[C@]2(C)O	104%
COc1ccc(C2=NN(C(=O)c3cc(OC)c(OC)c(OC)c3)C(c3ccc(C#N)cc3)C2)cc1OC (centres undefined)	-47.8% (active)
CO[C@H]1CC(O[C@@H]2/C(C)=C/C[C@@H]3C[C@@H](C[C@]4(CC[C@H](C)[C@@H](C5CCCCC5)O4)O3)OC(=O)[C@@H]3C=C(C)/C(=N/O)[C@H]4OC/C(=C\C=C\[C@@H]2C)[C@]43O)O[C@@H](C)C1O (some centres undefined)	-98.3% (active)
O=C1CC(C(F)(F)F)=NN1C(=O)c1nn(-c2ccc(Cl)cc2)cc1O	65.7%
CCCCc1nc(Cl)c(CO)n1Cc1ccc(-c2ccccc2-c2nn[nH]n2)cc1	111%
CN(C)c1ccc2[nH]c3c(C(N)=O)cc(=O)c(=O)c=3oc2c1	-9.97% (active)
CCC1(c2ccccc2)Oc2ccccc2-n2c(C#N)c3ccccc3c2C1=O (centres undefined)	103%
O=C1Nc2ccc(F)cc2/C1=C/c1nc(-c2ccc(F)cc2)n2ccccc12	112%
COc1cc(C(=O)/C=C/c2cccnc2Nc2ccccc2)cc(OC)c1OC	-98.5% (active)
Fc1ccc([C@@H]2CCNC[C@H]2COc2ccc3c(c2)OCO3)cc1	81.3%
CCCc1nn(C)c2c(=O)[nH]c(-c3cc(S(=O)(=O)N4CCN(C)CC4)ccc3OCC)nc12	111%
COc1ccc(-c2cc(Cc3cccs3)c(=O)n(Cn3cncn3)n2)cc1	113%
CC[N+](CC)(CCOCCOCC[N+](CC)(CC)Cc1ccc([N+](=O)[O-])cc1)Cc1ccc([N+](=O)[O-])cc1	116%
S=C1SCN(Cc2ccccc2)CN1Cc1ccco1	75.3%
O=C(CSc1nc2c(n1Nc1ccccc1)-c1ccccc1SC2)Nc1nc(-c2ccc(Cl)cc2)cs1	65.7%
C=C(C)[C@@H]1C/C=C(/C=O)CC[C@@H]2O[C@@]2(C)CC/C=C(\C)CC1	110%

Structure (SMILES)	growth
CC[C@@H]1OC(=O)[C@H](C)[C@@H](O[C@H]2C[C@@](C)(OC)[C@@H](O)[C@H](C)O2)[C@H](C)[C@@H](O[C@@H]2O[C@H](C)C[C@H](N(C)C)[C@H]2O)[C@](C)(O)C[C@@H](C)[C@@H]2N[C@@H](COCCOC)O[C@H]([C@H]2C)[C@]1(C)O	124%
C[n+]1c2ccccc2c(Nc2ccc(N3CCCCC3)cc2)c2[nH]c3ccccc3c21	-95.7% (active)
Nc1ccc2c(c1)/C(=N/O)c1cc([N+](=O)[O-])ccc1-2	63.8%
COc1cc(/C=C/c2nnc(-c3cc(-c4ccccc4)n[nH]3)o2)cc(OC)c1OC	107%
O=C(O)c1ccc(NC(=O)c2ccc(Nc3ccnc(C(F)(F)F)c3)cc2)cc1	104%
Cc1c(C(N)=O)sc2ncn(Cc3ccccc3)c(=O)c12	104%
C[C@@H]1CC[C@H]2[C@@H](C)C(O)O[C@@H]3O[C@]4(C)CC[C@@H]1[C@]32OO4 (some centres undefined)	30.1%
Cn1c(=O)c2c(nc(Br)n2CCC(=O)Nc2ccc(F)cc2)n(C)c1=O	125%
N=C(N)/N=C(\CCc1nc2ccccc2[nH]1)c1nc2ccccc2[nH]1	109%
CCOc1cccc(C2CC(=O)Nc3cc4c(cc32)OCO4)c1 (centres undefined)	82.4%
COc1ccc(C2=NNC(c3cc(Cc4ccc(O)c(C5CC(c6ccc(OC)cc6)=NN5)c4)ccc3O)C2)cc1 (centres undefined)	68.6%
O=C(c1ccccc1)c1ccco1	108%
CCC(=O)Nc1ccccc1C#C/C=C\C#Cc1ccccc1C(F)(F)F	70.2%
COc1cc(C2C=C(c3ccc(C)cc3)Nc3nc(SC)[nH]c(=O)c32)ccc1Oc1ccnc2cc(Cl)ccc12 (centres undefined)	81.1%
Cc1cc(N2CCOCC2)nc(N2CCOCC2)n1	107%
Cc1cc(C)n(C(=O)c2nn(-c3ccc(Cl)cc3)cc2O)n1	50.9%
COc1ccc(-c2nn(-c3ccccc3)cc2/C=C2\SC(=S)N(CCc3ccc(O)cc3)C2=O)cc1	94%
CCN(CC)c1ccc(CN(CC(=O)c2ccc(Cl)c(Cl)c2)Cc2ccccc2)cc1	99.2%

system: HS 578T breast; assay: as above; details: 10 µM unless noted

Structure (SMILES)	growth
C=C1c2c(C)nn(-c3ccc(C#CCOC4OC(CO)C(O)C(O)C4O)cc3)c2N(C)C23C[C@H]1C1(C)c4c(C)nn(-c5ccc(C#CCOC6OC(CO)C(O)C(O)C6O)cc5)c4N(C)C(C)(C[C@H]12)C3 (some centres undefined)	1.04% (active)
[O-]/[N+](=C\C=C\c1ccccc1)c1ccccc1	130%
CN1CCN(Cc2ccc(NC(=O)c3[nH]ncc3Nc3ccnc4ccnn34)cc2)CC1	63%
CCCOc1ccc2c(c1)CC[C@@H]1[C@@H]2CC[C@@]2(C)[C@H]1CC[C@]2(C)O	85%
COc1ccc(C2=NN(C(=O)c3cc(OC)c(OC)c(OC)c3)C(c3ccc(C#N)cc3)C2)cc1OC (centres undefined)	-18.3% (active)
CO[C@H]1CC(O[C@@H]2/C(C)=C/C[C@@H]3C[C@@H](C[C@]4(CC[C@H](C)[C@@H](C5CCCCC5)O4)O3)OC(=O)[C@@H]3C=C(C)/C(=N/O)[C@H]4OC/C(=C\C=C\[C@@H]2C)[C@]43O)O[C@@H](C)C1O (some centres undefined)	-43.7% (active)
O=C1CC(C(F)(F)F)=NN1C(=O)c1nn(-c2ccc(Cl)cc2)cc1O	106%
CCCCc1nc(Cl)c(CO)n1Cc1ccc(-c2ccccc2-c2nn[nH]n2)cc1	110%
CN(C)c1ccc2[nH]c3c(C(N)=O)cc(=O)c(=O)c=3oc2c1	20.4%
CCC1(c2ccccc2)Oc2ccccc2-n2c(C#N)c3ccccc3c2C1=O (centres undefined)	105%
O=C1Nc2ccc(F)cc2/C1=C/c1nc(-c2ccc(F)cc2)n2ccccc12	100%
COc1cc(C(=O)/C=C/c2cccnc2Nc2ccccc2)cc(OC)c1OC	24.2%
Fc1ccc([C@@H]2CCNC[C@H]2COc2ccc3c(c2)OCO3)cc1	82.8%
CCCc1nn(C)c2c(=O)[nH]c(-c3cc(S(=O)(=O)N4CCN(C)CC4)ccc3OCC)nc12	104%
COc1ccc(-c2cc(Cc3cccs3)c(=O)n(Cn3cncn3)n2)cc1	106%
CC[N+](CC)(CCOCCOCC[N+](CC)(CC)Cc1ccc([N+](=O)[O-])cc1)Cc1ccc([N+](=O)[O-])cc1	133%
S=C1SCN(Cc2ccccc2)CN1Cc1ccco1	109%
O=C(CSc1nc2c(n1Nc1ccccc1)-c1ccccc1SC2)Nc1nc(-c2ccc(Cl)cc2)cs1	23.4%
C=C(C)[C@@H]1C/C=C(/C=O)CC[C@@H]2O[C@@]2(C)CC/C=C(\C)CC1	126%

Structure (SMILES)	growth
CC[C@@H]1OC(=O)[C@H](C)[C@@H](O[C@H]2C[C@@](C)(OC)[C@@H](O)[C@H](C)O2)[C@H](C)[C@@H](O[C@@H]2O[C@H](C)C[C@H](N(C)C)[C@H]2O)[C@](C)(O)C[C@@H](C)[C@@H]2N[C@@H](COCCOC)O[C@H]([C@H]2C)[C@]1(C)O	115%
C[n+]1c2ccccc2c(Nc2ccc(N3CCCCC3)cc2)c2[nH]c3ccccc3c21	-69.5% (active)
Nc1ccc2c(c1)/C(=N/O)c1cc([N+](=O)[O-])ccc1-2	77.2%
COc1cc(/C=C/c2nnc(-c3cc(-c4ccccc4)n[nH]3)o2)cc(OC)c1OC	99.7%
O=C(O)c1ccc(NC(=O)c2ccc(Nc3ccnc(C(F)(F)F)c3)cc2)cc1	96.8%
Cc1c(C(N)=O)sc2ncn(Cc3ccccc3)c(=O)c12	67.7%
C[C@@H]1CC[C@H]2[C@@H](C)C(O)O[C@@H]3O[C@]4(C)CC[C@@H]1[C@]32OO4 (some centres undefined)	46.4%
Cn1c(=O)c2c(nc(Br)n2CCC(=O)Nc2ccc(F)cc2)n(C)c1=O	102%
N=C(N)/N=C(\CCc1nc2ccccc2[nH]1)c1nc2ccccc2[nH]1	99.4%
CCOc1cccc(C2CC(=O)Nc3cc4c(cc32)OCO4)c1 (centres undefined)	91.6%
COc1ccc(C2=NNC(c3cc(Cc4ccc(O)c(C5CC(c6ccc(OC)cc6)=NN5)c4)ccc3O)C2)cc1 (centres undefined)	43%
O=C(c1ccccc1)c1ccco1	118%
CCC(=O)Nc1ccccc1C#C/C=C\C#Cc1ccccc1C(F)(F)F	17.1%
COc1cc(C2C=C(c3ccc(C)cc3)Nc3nc(SC)[nH]c(=O)c32)ccc1Oc1ccnc2cc(Cl)ccc12 (centres undefined)	90.8%
Cc1cc(N2CCOCC2)nc(N2CCOCC2)n1	95.4%
Cc1cc(C)n(C(=O)c2nn(-c3ccc(Cl)cc3)cc2O)n1	7.1% (active)
COc1ccc(-c2nn(-c3ccccc3)cc2/C=C2\SC(=S)N(CCc3ccc(O)cc3)C2=O)cc1	79.1%
CCN(CC)c1ccc(CN(CC(=O)c2ccc(Cl)c(Cl)c2)Cc2ccccc2)cc1	103%

Source: PubChem BioAssay (NCI)
